Laboratory results from the OligoGym collection.

target: FKTN; experiment: pooled miR-30 sensor sort-seq; sequence = guide strand; settings: shRNA
Note: reference of the scale not given here.

Sequence | sensor-assay potency score (higher = more potent)
TCCATCAACAGTAACTTGCTGT | -0.268
TAGAGTGTGGTACTTCTTCTAC | -0.462
TTGACTTGTTCAAAGTTCTTAT | -0.62
TTGCATTGTCGATACCATCCTA | -0.0659
TGCATTGTGAAGTAGAGCCATG | -1.03
TTTGCAGATATAGTGCAGGGGG | -0.241
ATGTCTACAAACTCAGTCCAGC | -1.47
TTAACTGCACGCCACTGTGTGC | -1.27
TTTAAGTCTCAAGTGGCCGTGC | 0.148
TTGTTTAATGTTTTCGCTGCTA | 0.0989
TTGCATTGTGAAGTAGAGCCAT | 0.152
TTTGACTTGTTCAAAGTTCTTA | 0.733
TAAACCTAGAGTGTGGTACTTC | 0.175
TAAATAGTGCTTGTAGTAGTAC | -0.0376
TAGTACAACTGAAACAGCAGAA | 0.161
ATTTTGACAAACCAGCTCCATT | -1.46
TTTCCTGTCAATGTGTTCTTTA | -0.407
TTTTAAACAGTTATCTACCTTT | 0.405
TACTTCTTCTACAAAGTGCATT | -0.78

target: FLG; experiment: as above; settings: shRNA

Sequence | sensor-assay potency score (higher = more potent)
TTTCTTCTAATAGACTATCAGT | -0.739
TTTTGAGTCATTCTTCCTGTAT | -0.417
AATTGTAACTAACACTTCCGTG | -0.414
TTCAGAACTAGATTCATGCCTT | 0.702
TATGAGTAGGTGAATATCCTTT | -0.066
TAGAGTCTGACTGTACAGGTGA | 0.79
TTGTCTGCTTGCACTTCTGGAT | -0.517
TAATCTAGTATTTTCAGTCTTG | 0.133
TTGTCTGCTGACACTTCTGGAT | -0.488
ATTGTAACTAACACTTCCGTGC | 0.359
TTGATTGTTCCTCATTACGTGT | -0.377
TTTTTTTGAATATTGCTTGAAA | -0.0278
TTTACTTGAGTTATGATGGTTT | 0.102
TTTGTCTGCTGACACTTCTGGA | -0.531
TAGAATGGCCACATAAACCTGG | 0.301
TTCTAATAGACTATCAGTGGTG | -0.268
TTTGTCTGCTTGCACTTCTGGA | -0.568
TCTATTGTTTCTTCTTTCCAGA | -0.556
TTTCTCTGCTTGCACTTCTGGA | -0.359
TTTATCATGATGACTGTGCTTT | 0.582
TTTCATAATCATATACTCCTTC | 0.805
